Inconclusive results are not listed. Calls of active or inactive are those of the source. The call rests on the fitted dose curve; in most records, active means well fitted curve in the direction sought with a large enough effect; inconclusive means small, poorly fitted or top-dose-only effect, or another doubt; inactive means no such curve, though single readings can be large; an effect the other way counts as inactive or inconclusive.
What was measured:
[1] = molecular target: Cytochrome P450 3A7 (Homo sapiens) (UniProt P24462); test: Cytochrome P450 family 3 subfamily A member 7 (CYP3A7) small molecule antagonists: luciferase biochemical qHTS assay (AID 1963596); further: on the % scale 0 is the no-effect control and ±100 the full control effect; nearly all actives have a fitted effect of over 40% in size
Chain of Cytochrome P450 3A7 (Homo sapiens) (P24462 whole entry, looked up): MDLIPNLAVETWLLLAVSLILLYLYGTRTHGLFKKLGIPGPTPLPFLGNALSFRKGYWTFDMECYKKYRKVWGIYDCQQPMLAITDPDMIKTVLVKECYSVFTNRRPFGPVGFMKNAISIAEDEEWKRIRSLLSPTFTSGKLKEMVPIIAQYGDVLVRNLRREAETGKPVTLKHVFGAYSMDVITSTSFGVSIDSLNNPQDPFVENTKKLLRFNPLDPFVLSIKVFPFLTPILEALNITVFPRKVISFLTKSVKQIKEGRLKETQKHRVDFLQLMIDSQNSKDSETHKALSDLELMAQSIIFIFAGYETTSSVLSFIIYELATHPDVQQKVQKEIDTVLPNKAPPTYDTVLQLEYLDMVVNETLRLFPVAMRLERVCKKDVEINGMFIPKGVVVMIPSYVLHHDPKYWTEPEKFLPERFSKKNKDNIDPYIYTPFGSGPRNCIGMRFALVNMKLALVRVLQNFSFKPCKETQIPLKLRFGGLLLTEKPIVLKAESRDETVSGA
Outline: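 Luminescence from luciferin released by CYP3A7 from a proluciferin substrate, read 20 min after detection reagent. Compound and enzyme-substrate mix sat 10 min before NADPH regeneration solution; reaction ran 1 h at room temperature.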

[2] = Quantitative highthroughput screen to assess conditional lethalithy of NOMO1 cells grown in RPMI1640 with dialyzed fetal bovine serum (RPMI+ds) (AID 1963877); further: nearly all actives have a fitted effect of over 30% in size; further: potency means the concentration at half of the fitted maximal effect;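 on viability: series mostly up to about 46 µM; 100% = DMSO control wells and 0% = empty wells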
Outline: (§1)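 Each medium arm—HPLM with 10% dialyzed FBS, or RPMI1640 with 5 mM glucose and 10% untreated or dialyzed FBS—was screened against an 11-point, 3-fold compound titration for 48 h at 37 °C, with CellTiter-Glo luminescence as endpoint.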

[3] = Quantitative highthroughput screen to assess conditional lethalithy of P12 Ichikawa cells grown in Human Plasma-Like Medium with dialyzed fetal bovine serum (HPLM+ds) (AID 1963879); details: Potency: viability; further: nearly all actives have a fitted effect of over 35% in size; further: potency means the concentration at half of the fitted maximal effect; on viability: series mostly up to about 46 µM
Outline: as §1

[4] = Quantitative highthroughput screen to assess conditional lethalithy of P12 Ichikawa cells grown in RPMI1640 with dialyzed fetal bovine serum (RPMI+ds) (AID 1963880); details: Potency: P12-Ichikawa viability; further: nearly all actives have a fitted effect of over 35% in size; further: potency means the concentration at half of the fitted maximal effect;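 on viability: 100% = DMSO wells and 0% = empty wells on each plate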
Outline: as §1

[5] = Quantitative highthroughput screen to assess conditional lethalithy of P12 Ichikawa cells grown in RPMI1640 with untreated serum (RPMI+s) (AID 1963881); details: Potency: viability; further: nearly all actives have a fitted effect of over 35% in size; further: potency means the concentration at half of the fitted maximal effect;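 on viability: series mostly up to about 46 µM; 100% = DMSO wells and 0% = empty wells without cells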
Outline: as §1

[6] = Quantitative highthroughput screen to assess conditional lethalithy of SEM cells grown in Human Plasma-Like Medium with dialyzed fetal bovine serum (HPLM+ds) (AID 1963882); further: nearly all actives have a fitted effect of over 35% in size; further: potency means the concentration at half of the fitted maximal effect; on viability: series mostly up to about 46 µM
Outline: as §1

[7] = Quantitative highthroughput screen to assess conditional lethalithy of SEM cells grown in RPMI1640 with unreated serum (RPMI+s) (AID 1963883); further: nearly all actives have a fitted effect of over 35% in size; further: potency means the concentration at half of the fitted maximal effect;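 on viability: 100% = DMSO wells and 0% = empty wells without cells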
Outline: as §1

[8] = Quantitative highthroughput screen to assess conditional lethalithy of SEM cells grown in RPMI1640 with dialyzed fetal bovine serum (RPMI+ds) (AID 1963884); further: nearly all actives have a fitted effect of over 35% in size; further: potency means the concentration at half of the fitted maximal effect;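 on viability: series mostly up to about 46 µM; 100% = DMSO control wells and 0% = empty wells without cells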
Outline: as §1

[9] = Cellular viability qHTS for adrenocortical cancer (ACC) cell line SW-13 (AID 1963989); details: SW-13 ACC cells viability, CellTiter-Glo, 48 h; activity (max response): stronger effect = lower value; further: nearly all actives have a fitted effect of over 65% in size; further: potency means the concentration at half of the fitted maximal effect;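 on activity (max response): cells grown in serum-free medium with ITS supplement; on the % scale 0 is the no-effect control and ±100 the full control effect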
Outline: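 Viability was read as CellTiter-Glo luminescence after 48 h compound treatment (up to 46 uM final) of SW-13 cells grown serum-free; titration curves were fit with a four-parameter logistic model to give IC50 and efficacy.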

[10] = Cellular viability qHTS for adrenocortical cancer (ACC) cell line NCI-H295R (AID 1963990); further: nearly all actives have a fitted effect of over 60% in size; further: potency means the concentration at half of the fitted maximal effect
Outline: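 CellTiter-Glo ATP luminescence, read 48 h after compound addition, measured viability of NCI-H295R adrenocortical cells grown serum-free with ITS. Final concentrations spanned up to 46 uM. Data normalized to DMSO and doxorubicin, fitted for IC50 and maximal response.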

[11] = Quantitative highthroughput screen to assess conditional lethalithy of NOMO1 cells grown in RPMI1640 with untreated serum (RPMI+s) (AID 1963876); further: nearly all actives have a fitted effect of over 35% in size; further: potency means the concentration at half of the fitted maximal effect;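 on viability: 100% = DMSO wells and 0% = empty wells without cells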
Outline: as §1

[12] = Quantitative highthroughput screen to assess conditional lethalithy of NOMO1 cells grown in Human Plasma-Like Medium with dialyzed fetal bovine serum (HPLM+ds) (AID 1963878); further: nearly all actives have a fitted effect of over 35% in size; further: potency means the concentration at half of the fitted maximal effect;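 on viability: 100% = DMSO wells and 0% = empty wells on each plate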
Outline: as §1

CCOC(=O)N1CCN([N+]([O-])=NOc2ccc([N+](=O)[O-])cc2C#N)CC1
inactive: Potency [1]
active: Potency [2] 2.96 µM | Potency [3] 1.05 µM | Potency [4] 1.05 µM | Potency [5] 1.05 µM | Potency [6] 1.18 µM | Potency [7] 1.05 µM | Potency [8] 1.05 µM

COc1nccc(-c2c(-c3ccc(F)cc3)ncn2C2CCC(O)CC2)n1 (stereo not given)
inactive: Potency [1] | Potency [5] | activity (max response) [9] -14% | Potency [10]
active: Potency [7] 5.26 µM

O=c1c(-c2ccc(O)cc2)coc2cc(OC3O[C@H](CO)[C@H](O)[C@H](O)[C@H]3O)cc(O)c12 (stereo not given in full)
inactive: Potency [1] | Potency [11] | Potency [2] | Potency [12] | Potency [3] | Potency [5] | Potency [6] | Potency [7] | Potency [8]

CCN(CC)CC#CCOC(=O)C(O)(c1ccccc1)C1CCCCC1 (stereo not given)
inactive: Potency [1] | Potency [11] | Potency [12] | Potency [3] | Potency [5] | Potency [7] | Potency [8]

Cn1cc(-c2ccc(F)c(C(F)(F)F)c2)nc1C1CCN(c2ncnc3[nH]ncc23)CC1
inactive: Potency [1] | Potency [2] | Potency [12] | Potency [3] | Potency [4] | Potency [5] | Potency [6] | Potency [7] | activity (max response) [9] 13.1% | Potency [10]

COc1cc(Nc2ncc3c(n2)-c2ccc(Cl)cc2C(c2c(F)cccc2OC)=NC3)ccc1C(=O)O
inactive: Potency [1]
active: Potency [11] 0.0833 µM | Potency [2] 0.0662 µM | Potency [3] 0.0743 µM | Potency [5] 0.059 µM | Potency [9] 31.6 µM | Potency [10] 2.24 µM

O=c1[nH]cc(F)c(=O)[nH]1
inactive: Potency [1] | activity (max response) [9] -6.36% | Potency [10]
active: Potency [12] 10.5 µM | Potency [3] 8.33 µM | Potency [4] 10.5 µM | Potency [6] 9.35 µM | Potency [7] 9.35 µM | Potency [8] 10.5 µM

CN1CCN(c2c(F)cc3c(=O)c(C(=O)O)cn4c3c2SCC4)CC1
inactive: Potency [1] | activity (max response) [9] -3.92%

CCOC(=O)Cn1cccc1-c1nc(-c2ccc(OC)cc2)c(-c2ccc(OC)cc2)s1
inactive: Potency [1] | activity (max response) [9] 9.49%

CN(C)CCCO[C@@H]1[C@H]2OC(C)(C)O[C@H]2O[C@@H]1C(O)CO (stereo not given in full)
inactive: Potency [1] | activity (max response) [9] 7.54% | Potency [10]

CC(C)Nc1cc(C(F)(F)F)cc2nc(NC(=O)c3cccnc3)nn12
inactive: Potency [1] | activity (max response) [9] -12.5%
active: Potency [11] 1.05 µM | Potency [2] 0.743 µM | Potency [3] 0.935 µM | Potency [6] 1.32 µM | Potency [7] 1.18 µM | Potency [8] 1.18 µM

N=C(N)N
inactive: Potency [1] | activity (max response) [9] 4.4%

N#C[C@H]1C[C@H]2C[C@@H]2N1C(=O)[C@@H](N)C12CC3CC(CC(O)(C3)C1)C2
active: Potency [12] 10.5 µM
inactive: Potency [1] | Potency [3] | Potency [4] | Potency [5] | Potency [8] | activity (max response) [9] 11.7% | Potency [10]

Reference: PubChem BioAssay (NCATS)
